In paper PMC5540273 (PLoS ONE, 2017):
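Note: kd values determined as follow-up on hits from a single-replicate KINOMEscan panel screen.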

These compounds were tested on T1, CDC2L5.
T1 construct: gene CDK13
`COc1ccc(CSc2nnc(-c3ccc4c(c3)CCO4)o2)cc1` gave a Kd greater than 10 µM. With `CCn1c(-c2c(N)noc2C)nc2cnccc21` [SB-737856] the Kd was greater than 10 µM. `CCn1c(-c2ccccc2)nc2cnccc21` [SB-733416] was tested, and the Kd was greater than 10 µM.

Each compound was assayed on T2, CDK11.
T2 construct: gene CDK19
Compound `CC(=O)c1cccc(NC(=O)NC2CCN(c3ccnc(Nc4ccc(F)cc4)n3)C2)c1` (stereo not shown) [GSK1379710] has a Kd of 2 µM. `Nc1ncnc2occ(-c3ccc4c(c3)CCN4C(=O)Cc3cc(F)ccc3F)c12` [GSK2645446] showed a Kd of 1.1 µM. For `O=c1cc(N2CCOCC2)nc2n(Cc3cccc(Cl)c3Cl)c3ccccc3n12` [GSK2299009], the Kd was greater than 10 µM. `Cc1cnc(N)c(/C=C/c2cncc(C(=O)NCCc3ccc(Cl)cc3Cl)c2)c1.Cl` [GSK190937] gave a Kd of 0.41 µM.

What follows are compounds tested on CDK4-cyclinD1.
For `CC(C)c1ccc(O)cc1Nc1ccnc2ccc(C(F)(F)F)cc12` [GW482059], the Kd was greater than 10 µM. `CC(=O)c1c(C)c2cnc(Nc3ccn(C)n3)nc2n(C2CCCC2)c1=O` showed a Kd of 0.023 µM. Work on `CC(=O)c1c(C)c2cnc(Nc3ccc(N4CCNCC4)cn3)nc2n(C2CCCC2)c1=O` yielded a Kd of 0.0013 µM.
